# From PubChem BioAssay (NCI)
# This is part of a sample that, as a whole, favours compounds with a hit. Of some 79,000 tested, about 15% had one in any assay. Calls of active or inactive are those of the source. Cut-off read from the data, not from the text of the source: active = growth inhibition above about 70%; inactive = the rest.
# Experiment: NCI Yeast Anticancer Drug Screen. Data for the rad50 strain (AID 155);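 note: 0% = growth of vehicle-only cultures of the same strain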
# Conditions: S. cerevisiae rad50 strain growth inhibition; at 100.0 µM; hits give high values
# Summary of the method: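 Inhibition values express reduced yeast growth in compound-treated cultures relative to vehicle-treated controls.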
row,Structure (SMILES),growth inhibition
1,CCOP(=O)(OCC)C(Cc1ccccc1)N=C(c1ccccc1)c1ccccc1 (centres undefined),98% (active)
2,CCc1ncnc2cc(OCC3CO3)c(OC)cc12 (centres undefined),91% (active)
3,CCOC(=O)[C@H]1Nc2ccccc2C2c3ccccc3CC21 (some centres undefined),55% (inactive)
4,O=CNc1ccc2c(c1)C(=O)c1ccccc1-2,96% (active)
5,CCOc1ccc2c(c1)c(CC(=O)O)cn2C,98% (active)
6,OC1CSCCCSCCSCCCSC1,-25% (inactive)
7,N#Cc1c(N)[nH]c2ccc(Sc3ccccc3)cc12,96% (active)
8,Cc1ccc(-c2ccc(Nc3c4ccccc4nc4ccccc34)cc2)cn1,88% (active)
9,c1ccc2c(c1)NC(NC1Nc3ccccc3N1)N2,40% (inactive)
10,OC(COc1cccc2ccccc12)CN1CCOCC1 (centres undefined),36% (inactive)
11,CCC/C(Cl)=N\OC(=O)Nc1ccc(Br)cc1,98% (active)
12,COc1ccc(/C=C2\SC(=S)N(/C=C/c3nc4ccccc4[nH]c3=O)C2=O)cc1OC,85% (active)
13,O=C(NNc1ccnc2cc(Cl)ccc12)/C(=C\c1ccccc1Cl)NC(=O)c1ccccc1,30% (inactive)
14,CSC1=NNC(SC)=NN1,97% (active)
15,Cc1c(C2=C(Br)C(=O)N(C)C2=O)c(=O)n(C)c(=O)n1C,91% (active)
16,NCCNc1ccc(NCCN)c2c1C(=O)c1c(O)ccc(O)c1C2=O,65% (inactive)
17,Cn1c(=O)c(-c2ccccc2)c(N=[N+]=[N-])c2ccccc21,92% (active)
18,CCCCCCCCCCCCCCCCCCOCC(O)COP(=O)(O)OCC1OC(n2cc(F)c(=O)[nH]c2=O)CC1O (centres undefined),98% (active)
19,CCS(=O)(=O)c1ccc(/C=C/C=N/NC(=S)NCC(C)C)cc1,5% (inactive)
20,CCC(=O)Oc1c(Cl)cc(Cl)c2ccccc12,35% (inactive)

row,Structure (SMILES),growth inhibition
1,COc1cc2c3c(cccc3c1)C(=O)N(CCN(C)C)C2=O,88% (active)
2,CN(C)c1ccc(C(C#N)=C(C#N)C#N)cc1,62% (inactive)
3,O=C(CCCN1CCC2(CC1)CC(=O)N(N1CCCCCC1)C2=O)c1ccc(F)cc1,61% (inactive)
4,O=C1C2C(C(=O)N1c1ccc(OCc3ccccc3)cc1)C1c3ccccc3C2C2CCCCN21 (centres undefined),94% (active)
5,CCN(CC)CCC(=O)c1ccc(Oc2ccc(F)cc2)cc1,87% (active)
6,O=Nc1c(NO)ccc2nn(-c3ccccc3)nc12,98% (active)
7,CC(=O)SCCC[Si](C)(C)CCCSC(C)=O,44% (inactive)
8,O=C(O)C1CCCCC1c1c2ccc(=O)c(O)c-2oc2c(O)c(O)ccc12 (centres undefined),77% (active)
9,Cc1ccc(NN(NC(=O)OC(C)C)C(=O)OC(C)C)cc1,13% (inactive)
10,O=C1c2ccccc2C(=O)c2cc(CBr)ccc21,92% (active)
11,Cc1c(C(Cc2ccccc2N(C)C(=O)/C=C\C(=O)O)c2c[nH]c3ccccc23)c2ccccc2n1C (centres undefined),37% (inactive)
12,CC(C)/C(Cl)=N\OC(=O)Nc1ccc(F)cc1,81% (active)
13,O=C1OC(=O)C2CCCC3CCCC1C32 (centres undefined),96% (active)
14,CCOC(=O)C(NC(=O)c1ccccc1)(N1CCN(c2cc3c(cc2F)c(=O)c(C(=O)O)cn3C2CC2)CC1)C(F)(F)F (centres undefined),79% (active)
15,COc1ccc(NC(=S)N/N=C(\c2ccccc2)c2ccccn2)cc1,95% (active)
16,C=CCC1=C(C)C(OC(=O)/C=C/c2ccccc2)CC1=O (centres undefined),39% (inactive)
17,NNc1c(F)c(F)cc(F)c1F,25% (inactive)
18,COP(=O)(OC)/C(=C\C1=CN(C(c2ccccc2)(c2ccccc2)c2ccccc2)CN1)NC=O,96% (active)
19,COC(=O)c1cc(-c2ccc(C)cc2)[nH]c(=O)c1C#N,-2% (inactive)
